Reference: PubChem BioAssay (EPA / NIEHS)
Several values for one entry are separate records, joined by “and”; a condition that tells them apart may be missing. Equal values may be shown once. Results filed as inconclusive are left out. Some structures have more than one record in an assay (separate samples or runs), and their calls can disagree. Activity calls are given as the source filed them. Rule for the calls, unless noted: active = hit-call score of the fitted dose curve at least 0.9, where 1 is the maximum; inactive = score below 0.9.

Tests used:
[1] = ATG_TAL_CIS: Attagene CIS-FACTORIAL HepG2 Assay for human TAL Basal Promoter (AID 2282966); settings: HepG2 Attagene cis-factorial TAL promoter reporter; actives raise or lower the signal;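 note: background control endpoint measuring basal TAL promoter reporter mRNA not a specific factor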
How it was run: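 In this cell-based multiplex, HepG2 liver cells bearing cis-promoter reporter constructs are dosed for 24 hours. Total RNA is reverse-transcribed and amplified, labelled fragments are sized by capillary electrophoresis, and signal changes are fitted bidirectionally versus DMSO.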

[2] = ATG_TGFb_CIS: Attagene CIS-FACTORIAL HepG2 Assay for human Transforming Growth Factor (TGF) (AID 2282967); settings: HepG2 Attagene CIS TGFb reporter, mRNA transcription; actives raise or lower the signal
How it was run: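 Cells were dosed for 24 hours, after which total RNA was reverse-transcribed and reporter sequences amplified, labeled and sized by capillary electrophoresis. Activity was fitted in both directions against DMSO.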

[3] = ATG_VDRE_CIS: Attagene CIS-FACTORIAL HepG2 Assay for human Vitamin D Receptor Element (VDRE) (AID 2282968); settings: HepG2 VDRE cis-reporter transcription, actives raise or lower the signal
How it was run: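 RT-PCR/CE readout of reporter mRNA; HepG2, transient transfection, 24 h dosing; DMSO baseline; bidirectional analysis.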

[4] = target: X-box-binding protein 1 (Homo sapiens) (UniProt P17861); test: ATG_Xbp1_CIS: Attagene CIS-FACTORIAL HepG2 Assay for human X-box Binding Protein 1 (XBP1) (AID 2282972); settings: HepG2 XBP1 cis-element reporter, Attagene multiplex; actives raise or lower the signal
Sequence of X-box-binding protein 1 (Homo sapiens) (P17861 whole entry, looked up): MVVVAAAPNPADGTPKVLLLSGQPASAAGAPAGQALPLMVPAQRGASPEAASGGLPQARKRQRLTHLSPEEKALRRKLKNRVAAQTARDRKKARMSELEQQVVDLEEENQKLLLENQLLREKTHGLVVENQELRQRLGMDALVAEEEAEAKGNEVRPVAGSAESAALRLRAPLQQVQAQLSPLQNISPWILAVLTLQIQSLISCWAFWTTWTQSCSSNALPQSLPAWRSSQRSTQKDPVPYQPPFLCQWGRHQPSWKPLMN
How it was run: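 After a 24-hour chemical exposure of HepG2 cells carrying cis-regulated reporters, reporter mRNA levels are assessed. Quantification uses RT-PCR, 6-FAM labelling and capillary electrophoresis. Gain- or loss-of-signal is fitted against DMSO.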

[5] = ATG_M_19_TRANS: Attagene TRANS-FACTORIAL HepG2 Assay for M19 Transcription Factor (Internal Marker) (AID 2282974; active = hit-call score of the fitted dose curve at least 0.9, where 1 is the maximum); settings: HepG2 Attagene TRANS-FACTORIAL M19 internal marker reporter
How it was run: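 Multiplexed TRANS format: HepG2 liver cells bearing transient GAL4-UAS reporter units, chemical treatment 24 h, reporter transcripts quantified by RT-PCR plus capillary electrophoresis. DMSO defines baseline.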

[6] = ATG_GAL4_TRANS: Attagene TRANS-FACTORIAL HepG2 Assay for GAL4 (Internal Marker) (AID 2282976; active = hit-call score of the fitted dose curve at least 0.9, where 1 is the maximum); settings: HepG2 Attagene TRANS GAL4 internal marker reporter
How it was run: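 RT-PCR/capillary electrophoresis readout of reporter mRNA. HepG2, transient MRTU transfection (GAL4-UAS reporters), 24 h compound exposure. Background-control endpoint, positive direction vs DMSO baseline.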

[7] = target: Glucocorticoid receptor (Homo sapiens) (UniProt P04150); test: ATG_GR_TRANS: Attagene TRANS-FACTORIAL HepG2 Assay for human Glucocorticoid Receptor (GR) (AID 2282978; active = hit-call score of the fitted dose curve at least 0.9, where 1 is the maximum;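 note: activators score as hits since higher reporter transcript over DMSO is fitted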); settings: HepG2 Attagene TRANS GR reporter, mRNA transcription
Sequence of Glucocorticoid receptor (Homo sapiens) (P04150 whole entry, looked up, the tested form may be a part): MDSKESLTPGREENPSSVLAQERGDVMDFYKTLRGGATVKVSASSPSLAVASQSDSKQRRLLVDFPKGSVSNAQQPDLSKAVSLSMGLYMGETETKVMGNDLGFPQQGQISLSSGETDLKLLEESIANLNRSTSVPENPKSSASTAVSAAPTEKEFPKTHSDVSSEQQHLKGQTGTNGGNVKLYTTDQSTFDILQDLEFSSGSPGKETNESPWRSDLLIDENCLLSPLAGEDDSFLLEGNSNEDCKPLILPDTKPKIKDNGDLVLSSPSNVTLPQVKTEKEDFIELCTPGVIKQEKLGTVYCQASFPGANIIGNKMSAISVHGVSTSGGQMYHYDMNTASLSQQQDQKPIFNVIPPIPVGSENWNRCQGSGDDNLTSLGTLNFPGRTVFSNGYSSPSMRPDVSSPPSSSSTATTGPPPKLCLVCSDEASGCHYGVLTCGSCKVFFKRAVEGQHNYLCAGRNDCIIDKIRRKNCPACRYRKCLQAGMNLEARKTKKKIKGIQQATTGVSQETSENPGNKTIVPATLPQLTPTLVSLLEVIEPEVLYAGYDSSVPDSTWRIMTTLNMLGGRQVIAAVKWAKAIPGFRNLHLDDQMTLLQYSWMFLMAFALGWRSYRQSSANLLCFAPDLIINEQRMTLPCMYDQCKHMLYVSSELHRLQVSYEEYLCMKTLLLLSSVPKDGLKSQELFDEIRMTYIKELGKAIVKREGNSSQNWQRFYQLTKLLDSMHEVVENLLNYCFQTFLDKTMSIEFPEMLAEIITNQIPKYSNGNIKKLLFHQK
How it was run: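 Transiently transfected HepG2 cells express chimeric NR-GAL4 proteins acting on GAL4-UAS reporter units. Compounds are applied for 24 h. mRNA induction over DMSO is measured by capillary electrophoresis.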

[8] = target: Estrogen receptor (Homo sapiens) (UniProt P03372); test: ATG_ERa_TRANS: Attagene TRANS-FACTORIAL HepG2 Assay for human Estrogen Receptor alpha (ERa) (AID 2282970; active = hit-call score of the fitted dose curve at least 0.9, where 1 is the maximum); settings: HepG2 Attagene TRANS ERa GAL4 reporter, mRNA
Sequence of Estrogen receptor (Homo sapiens) (P03372 whole entry, looked up, the tested form may be a part): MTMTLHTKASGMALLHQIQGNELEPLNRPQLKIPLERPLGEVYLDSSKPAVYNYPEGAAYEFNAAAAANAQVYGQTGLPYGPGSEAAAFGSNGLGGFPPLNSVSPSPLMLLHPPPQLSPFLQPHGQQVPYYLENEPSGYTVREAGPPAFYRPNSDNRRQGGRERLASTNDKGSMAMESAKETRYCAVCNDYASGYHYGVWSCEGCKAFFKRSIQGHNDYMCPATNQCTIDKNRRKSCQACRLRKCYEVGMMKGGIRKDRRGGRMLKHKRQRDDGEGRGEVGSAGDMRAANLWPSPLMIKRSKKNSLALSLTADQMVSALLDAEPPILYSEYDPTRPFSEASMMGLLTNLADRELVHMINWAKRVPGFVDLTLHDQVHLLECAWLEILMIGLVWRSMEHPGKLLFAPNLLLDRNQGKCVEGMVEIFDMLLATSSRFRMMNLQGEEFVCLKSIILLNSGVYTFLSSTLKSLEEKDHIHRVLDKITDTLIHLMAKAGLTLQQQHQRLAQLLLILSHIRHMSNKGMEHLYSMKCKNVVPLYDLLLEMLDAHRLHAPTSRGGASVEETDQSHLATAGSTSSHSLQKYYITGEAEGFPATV
How it was run: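 After 24 h of compound treatment, RNA from HepG2 cells bearing transfected GAL4-UAS reporter constructs is converted to cDNA, amplified and fluorescently labelled. Capillary electrophoresis resolves the ERa-linked reporter; DMSO serves as negative control.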

[9] = target: Steroid hormone receptor ERR1 (Homo sapiens) (UniProt P11474); test: ATG_ERRa_TRANS: Attagene TRANS-FACTORIAL HepG2 Assay for human Estrogen-Related Receptor alpha (ERRa) (AID 2282971; active = hit-call score of the fitted dose curve at least 0.9, where 1 is the maximum); settings: HepG2 Attagene TRANS reporter, ERRa transactivation
Sequence of Steroid hormone receptor ERR1 (Homo sapiens) (P11474 whole entry, looked up, the tested form may be a part): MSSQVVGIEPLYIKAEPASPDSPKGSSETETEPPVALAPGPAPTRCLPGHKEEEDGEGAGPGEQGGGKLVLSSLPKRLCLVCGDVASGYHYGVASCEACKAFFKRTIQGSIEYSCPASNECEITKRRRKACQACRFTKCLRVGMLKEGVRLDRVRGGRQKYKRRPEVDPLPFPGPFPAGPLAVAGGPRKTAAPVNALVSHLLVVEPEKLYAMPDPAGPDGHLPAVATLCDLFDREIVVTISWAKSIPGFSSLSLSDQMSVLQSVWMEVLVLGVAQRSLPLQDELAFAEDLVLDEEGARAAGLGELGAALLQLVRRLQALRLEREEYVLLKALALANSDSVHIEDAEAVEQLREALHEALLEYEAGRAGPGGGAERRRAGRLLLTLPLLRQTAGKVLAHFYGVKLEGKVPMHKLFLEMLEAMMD
How it was run: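 Transfected HepG2, 24 h dosing, ERRa-Gal4 chimera driving GAL4-UAS reporter. Readout: reporter mRNA via RT-PCR plus capillary electrophoresis (fluorescence). Positive direction vs DMSO control.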

[10] = target: Nuclear receptor subfamily 1 group I member 3 (Homo sapiens) (UniProt Q14994); test: ATG_CAR_TRANS: Attagene TRANS-FACTORIAL HepG2 Assay for human Constitutive Androstane Receptor (CAR) (AID 2282969; active = hit-call score of the fitted dose curve at least 0.9, where 1 is the maximum;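 note: activators raise reporter mRNA above DMSO so AC50 marks induction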); settings: HepG2 Attagene TRANS-FACTORIAL CAR reporter
Sequence of Nuclear receptor subfamily 1 group I member 3 (Homo sapiens) (Q14994 whole entry, looked up, the tested form may be a part): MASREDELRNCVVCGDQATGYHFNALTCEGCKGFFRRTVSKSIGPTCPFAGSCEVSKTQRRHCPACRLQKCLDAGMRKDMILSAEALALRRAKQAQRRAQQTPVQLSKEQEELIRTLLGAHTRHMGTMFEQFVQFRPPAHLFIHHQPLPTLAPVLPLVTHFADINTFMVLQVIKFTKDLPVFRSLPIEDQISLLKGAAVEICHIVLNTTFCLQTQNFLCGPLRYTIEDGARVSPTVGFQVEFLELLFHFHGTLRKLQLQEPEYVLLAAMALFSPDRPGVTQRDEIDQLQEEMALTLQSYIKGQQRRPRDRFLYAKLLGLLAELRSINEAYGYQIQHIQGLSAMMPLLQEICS
How it was run: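 HepG2 cells transiently transfected with multiplexed GAL4-UAS reporter units expressing chimeric NR-Gal4 proteins; compound exposure 24 h. Reporter mRNA measured by RT-PCR, 6-FAM labelling, HpaI digestion and capillary electrophoresis; gain-of-signal fitted against DMSO baseline.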

Measured: AC50

O=C(Oc1ccccc1)c1cccc(C(=O)Oc2ccccc2)c1
inactive: [1] | [2] | [3] | [4] | [5] | [6] | [7]

CS(=O)(=O)c1ccc([C@@H](C[C@H]2CCC(=O)C2)C(=O)Nc2cnccn2)cc1Cl
inactive: [1] | [2] | [3] | [8] | [4] | [5] | [7]

N[C@@H](Cc1c[nH]c2ccccc12)C(=O)O
inactive: [1] | [2] | [3] | [4] | [5] | [6]

CCc1nc(N)nc(N)c1-c1ccc(Cl)cc1
inactive: [1] | [2] | [8] | [7]
active: [3] 100 µM | [4] 147 µM

CN(C)C(=O)NC1(c2ccccc2)CCN(CC[C@@]2(c3ccc(F)c(F)c3)CN(C(=O)c3ccccc3)CCO2)CC1
active: [3] 4.16 µM
inactive: [1] | [2] | [4] | [5] | [7]

CCCCCCCCCC[N+](C)(C)[O-]
inactive: [1] | [2] | [3] | [9] | [4] | [5] | [7]

O=C(O)c1[nH]n(-c2ccc(S(=O)(=O)O)cc2)c(=O)c1N=Nc1ccc(S(=O)(=O)O)cc1
inactive: [1] | [2] | [3] | [8] | [4] | [6]

CC(C)NCC(O)c1ccc(O)c(O)c1 (configuration not stated)
inactive: [1] | [2] | [3] | [9] | [4] | [6]

CC(C)c1cccc(C(C)C)c1
inactive: [1] | [2] | [3] | [9] | [4] | [5]

CC(=O)[C@@]1(O)CC[C@H]2[C@@H]3CCC4=CC(=O)CC[C@]4(C)[C@H]3CC[C@@]21C
inactive: [1] | [2] | [3] | [4] | [5] | [6] | [7]
active: [7] 6.26 µM and 14.8 µM and 1.58 µM

Cc1ccc(C(C)(C)C)c(O)c1
active: [3] 151 µM | [8] 6.64 µM | [4] 139 µM
inactive: [1] | [2]

O=[Si]=O
inactive: [1] | [2] | [3] | [8] | [4] | [5] | [6]

O=C1OC(c2ccc(O)cc2)(c2ccc(O)cc2)c2ccccc21
active: [1] 46.8 µM | [3] 6.27 µM | [4] 30 µM
inactive: [2] | [5]

Oc1ccc(O)cc1
active: [8] 59.9 µM | [4] 114 µM
inactive: [1] | [2] | [3]

NC=O
inactive: [1] | [2] | [3] | [4]

NC1CCCCC1
inactive: [1] | [2] | [3] | [4] | [6]

CC(C)c1cccc(C(C)C)c1NC(=O)NS(=O)(=O)c1cc(C(C)(C)O)co1
inactive: [1] | [2] | [4] | [6]
active: [3] 29.7 µM

Cc1cc(SC2=C(O)C[C@@](CCc3ccc(N)cc3)(C(C)C)OC2=O)c(C(C)(C)C)cc1CO
active: [3] 5.63 µM
inactive: [1] | [2] | [9] | [4] | [5]

CCC(C)N(C)C(=O)c1cc2ccccc2c(-c2ccccc2Cl)n1 (configuration not stated)
inactive: [1] | [2] | [8] | [4] | [5]
active: [3] 1.54 µM

CCCCC(CC)COC(=O)CCCCCCCC(=O)OCC(CC)CCCC (configuration not stated)
inactive: [1] | [2] | [10] | [9] | [4] | [7]

CCCCC(CC)COP(=O)(OCC(CC)CCCC)OCC(CC)CCCC (configuration not stated)
active: [3] 0.61 µM
inactive: [1] | [2] | [4] | [6] | [7]

CN(C)CCCN(C)CCCN(C)C
inactive: [1] | [2] | [8] | [4] | [5]

NC(=Nc1ccccc1)Nc1ccccc1
inactive: [1] | [2] | [8] | [5] | [7]
active: [4] 57.2 µM

COc1ccc(C(=O)Nc2nc3ccccc3c(NCc3ccccc3)c2C#N)cc1
inactive: [1] | [2] | [8] | [9] | [4] | [5]

O=C1O[C@H]([C@H](O)CO)C(O)=C1O
inactive: [1] | [2] | [4] | [5] | [6] | [7]

Nc1nc(=S)c2[nH]cnc2[nH]1
inactive: [1] | [2] | [10] | [8] | [4]

CCOCCOCCO
inactive: [1] | [2] | [9] | [4] | [5] | [6] | [7]

C/C=C/c1ccc(OC)cc1
inactive: [1] | [2] | [4] | [5]

Cc1cc(Cc2ccc(N)c(C)c2)ccc1N
inactive: [1] | [2] | [10] | [4] | [5] | [6] | [7]

O=C(O)c1cccnc1
inactive: [1] | [2] | [10] | [4] | [5] | [6]
active: [4] 25.2 µM

CC(=O)O
inactive: [1] | [2] | [4] | [5]

O=Cc1ccccc1C=O
inactive: [1] | [2] | [4] | [6]

O=C1c2c(O)cccc2Cc2cccc(O)c21
inactive: [1] | [2] | [4] | [6] | [7]

O=C1NC(=O)C(c2ccccc2)(c2ccccc2)N1
inactive: [1] | [2] | [4] | [7]

COC(=O)[C@H]1[C@H]2C[C@@H]3c4[nH]c5cc(OC)ccc5c4CCN3C[C@H]2C[C@@H](OC(=O)c2cc(OC)c(OC)c(OC)c2)[C@@H]1OC
inactive: [1] | [2] | [4] | [7]

COC(=O)CCCC(=O)OC
inactive: [1] | [2] | [3] | [4] | [7]

CC(N)=O
inactive: [1] | [2] | [4] | [6] | [7]

C#CC(O)C(CC)CCCC (configuration not stated)
inactive: [1] | [2] | [10] | [4] | [5] | [7]

CC(C)(O)c1ccc(CNC(=O)c2cccnc2Oc2ccc(F)cc2)cc1
inactive: [1] | [2] | [10] | [9] | [4] | [5] | [6] | [7]

Cn1cnc2c1c(=O)[nH]c(=O)n2C
inactive: [1] | [2] | [3] | [4] | [6] | [7]

CC(=O)OCC(COC(C)=O)OC(C)=O
inactive: [1] | [2] | [3] | [4] | [7]

CC(=O)OC1CC(C)OC(C)O1 (configuration not stated)
inactive: [1] | [2] | [10] | [9] | [4] | [5] | [6]

Nc1nc(Cl)nc2c1ncn2[C@H]1C[C@H](O)[C@@H](CO)O1
inactive: [1] | [2] | [3] | [4] | [7]

CCCCCCC(CCCCCCCCCCC(=O)OCC(COC(C)=O)OC(C)=O)OC(C)=O (configuration not stated)
inactive: [1] | [2] | [3] | [4] | [7]

CN(C)CCCN1c2ccccc2Sc2ccc(Cl)cc21
inactive: [1] | [2] | [4] | [7]
active: [3] 11.1 µM

CCc1cc(C2=C(C(=O)O)N(c3ccccc3C(F)(F)F)S(=O)(=O)c3ccccc32)cc2c1OCO2
active: [3] 11.8 µM
inactive: [1] | [2] | [4] | [6] | [7]

Cc1ccc(-c2cc(C(F)(F)F)nn2-c2ccc(S(N)(=O)=O)cc2)cc1
inactive: [1] | [2] | [8] | [4] | [7]

CCCCCCCCCCCCCCOS(=O)(=O)O
active: [2] 15.1 µM
inactive: [1] | [3] | [4] | [7]
